# Measurements: the supplement of paper PMC11001985
# Values without a mark were called inactive.
# Compound: C#CCNC(=O)CCSSCCC(=O)NCCc1ccc(C=O)c(C=O)c1
# Assay: lysine labeling ratio R10:1 (500 µM / 50 µM probe), SILAC-ABPP in living cells; higher = lower intrinsic lysine reactivity toward the probe, active = 2 or less
# Details: HeLa; probe concentrations 500 vs 50 µM
# In short: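 An alkyne-tagged lysine probe with a disulfide linker labelled living HeLa cells in PBS at room temperature at either 50 µM or 500 µM, using SILAC light and heavy cells in forward and reverse label swaps. Lysates were mixed, clicked to biotin-azide, trypsin-digested, enriched on neutravidin, DTT-released, alkylated and measured by LC-MS/MS on a TIMS-TOF Pro. Each lysine's R is the filtered median high-probe/low-probe MS1 peptide ratio, combined as the median over forward and reverse replicates, with 20 as the upper limit.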
# Sequence of UniProt P32004 (P32004 whole entry): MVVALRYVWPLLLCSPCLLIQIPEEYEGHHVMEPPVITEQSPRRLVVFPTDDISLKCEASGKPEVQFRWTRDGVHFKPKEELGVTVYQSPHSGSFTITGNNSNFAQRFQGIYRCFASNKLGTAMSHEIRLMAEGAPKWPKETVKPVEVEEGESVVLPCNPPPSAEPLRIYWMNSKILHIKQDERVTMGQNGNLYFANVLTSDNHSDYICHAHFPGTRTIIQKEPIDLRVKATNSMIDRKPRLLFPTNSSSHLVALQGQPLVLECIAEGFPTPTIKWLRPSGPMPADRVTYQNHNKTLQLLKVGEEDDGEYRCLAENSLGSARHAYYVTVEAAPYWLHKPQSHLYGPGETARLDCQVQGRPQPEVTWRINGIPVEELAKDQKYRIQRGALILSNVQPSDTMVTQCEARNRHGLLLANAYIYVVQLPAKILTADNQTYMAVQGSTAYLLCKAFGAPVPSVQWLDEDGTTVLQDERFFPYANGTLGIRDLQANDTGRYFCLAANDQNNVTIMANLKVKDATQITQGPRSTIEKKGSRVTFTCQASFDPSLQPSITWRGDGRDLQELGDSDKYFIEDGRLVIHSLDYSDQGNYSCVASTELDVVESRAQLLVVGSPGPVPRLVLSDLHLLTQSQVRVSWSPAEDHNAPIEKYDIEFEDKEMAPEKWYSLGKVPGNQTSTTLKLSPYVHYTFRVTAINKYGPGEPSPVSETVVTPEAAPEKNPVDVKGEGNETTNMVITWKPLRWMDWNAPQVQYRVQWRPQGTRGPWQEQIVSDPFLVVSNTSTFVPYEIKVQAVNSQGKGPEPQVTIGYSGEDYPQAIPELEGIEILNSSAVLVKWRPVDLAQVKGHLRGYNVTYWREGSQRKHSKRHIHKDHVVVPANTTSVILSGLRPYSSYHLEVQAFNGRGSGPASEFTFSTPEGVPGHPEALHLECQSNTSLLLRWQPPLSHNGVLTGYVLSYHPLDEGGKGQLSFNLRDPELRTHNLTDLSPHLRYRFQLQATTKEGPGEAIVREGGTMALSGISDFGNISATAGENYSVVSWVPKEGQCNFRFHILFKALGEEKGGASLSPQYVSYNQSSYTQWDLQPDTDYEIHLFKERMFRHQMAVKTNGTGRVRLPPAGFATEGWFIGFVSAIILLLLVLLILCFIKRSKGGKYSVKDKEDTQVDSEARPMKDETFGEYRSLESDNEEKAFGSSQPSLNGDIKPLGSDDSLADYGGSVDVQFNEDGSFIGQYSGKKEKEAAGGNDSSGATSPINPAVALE
# Sequence of UniProt P38646 (P38646 whole entry): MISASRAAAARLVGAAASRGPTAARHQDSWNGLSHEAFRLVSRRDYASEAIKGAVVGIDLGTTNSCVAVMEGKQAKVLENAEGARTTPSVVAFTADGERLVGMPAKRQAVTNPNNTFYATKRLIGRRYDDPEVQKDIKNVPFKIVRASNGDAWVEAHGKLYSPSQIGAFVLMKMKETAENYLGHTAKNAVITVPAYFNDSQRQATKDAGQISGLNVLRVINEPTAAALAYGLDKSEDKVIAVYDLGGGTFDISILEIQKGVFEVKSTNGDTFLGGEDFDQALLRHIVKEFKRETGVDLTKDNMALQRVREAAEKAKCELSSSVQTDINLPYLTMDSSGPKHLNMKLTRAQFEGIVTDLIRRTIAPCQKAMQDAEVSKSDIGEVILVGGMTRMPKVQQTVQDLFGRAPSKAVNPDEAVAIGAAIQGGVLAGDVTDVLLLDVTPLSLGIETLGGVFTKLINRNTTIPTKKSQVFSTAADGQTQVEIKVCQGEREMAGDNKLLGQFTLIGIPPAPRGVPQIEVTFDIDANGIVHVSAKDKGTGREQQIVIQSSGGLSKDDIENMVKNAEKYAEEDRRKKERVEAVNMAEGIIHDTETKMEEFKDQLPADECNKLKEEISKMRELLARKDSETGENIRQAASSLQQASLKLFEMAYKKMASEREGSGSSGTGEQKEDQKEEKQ
# Sequence of UniProt P16144 (P16144 whole entry): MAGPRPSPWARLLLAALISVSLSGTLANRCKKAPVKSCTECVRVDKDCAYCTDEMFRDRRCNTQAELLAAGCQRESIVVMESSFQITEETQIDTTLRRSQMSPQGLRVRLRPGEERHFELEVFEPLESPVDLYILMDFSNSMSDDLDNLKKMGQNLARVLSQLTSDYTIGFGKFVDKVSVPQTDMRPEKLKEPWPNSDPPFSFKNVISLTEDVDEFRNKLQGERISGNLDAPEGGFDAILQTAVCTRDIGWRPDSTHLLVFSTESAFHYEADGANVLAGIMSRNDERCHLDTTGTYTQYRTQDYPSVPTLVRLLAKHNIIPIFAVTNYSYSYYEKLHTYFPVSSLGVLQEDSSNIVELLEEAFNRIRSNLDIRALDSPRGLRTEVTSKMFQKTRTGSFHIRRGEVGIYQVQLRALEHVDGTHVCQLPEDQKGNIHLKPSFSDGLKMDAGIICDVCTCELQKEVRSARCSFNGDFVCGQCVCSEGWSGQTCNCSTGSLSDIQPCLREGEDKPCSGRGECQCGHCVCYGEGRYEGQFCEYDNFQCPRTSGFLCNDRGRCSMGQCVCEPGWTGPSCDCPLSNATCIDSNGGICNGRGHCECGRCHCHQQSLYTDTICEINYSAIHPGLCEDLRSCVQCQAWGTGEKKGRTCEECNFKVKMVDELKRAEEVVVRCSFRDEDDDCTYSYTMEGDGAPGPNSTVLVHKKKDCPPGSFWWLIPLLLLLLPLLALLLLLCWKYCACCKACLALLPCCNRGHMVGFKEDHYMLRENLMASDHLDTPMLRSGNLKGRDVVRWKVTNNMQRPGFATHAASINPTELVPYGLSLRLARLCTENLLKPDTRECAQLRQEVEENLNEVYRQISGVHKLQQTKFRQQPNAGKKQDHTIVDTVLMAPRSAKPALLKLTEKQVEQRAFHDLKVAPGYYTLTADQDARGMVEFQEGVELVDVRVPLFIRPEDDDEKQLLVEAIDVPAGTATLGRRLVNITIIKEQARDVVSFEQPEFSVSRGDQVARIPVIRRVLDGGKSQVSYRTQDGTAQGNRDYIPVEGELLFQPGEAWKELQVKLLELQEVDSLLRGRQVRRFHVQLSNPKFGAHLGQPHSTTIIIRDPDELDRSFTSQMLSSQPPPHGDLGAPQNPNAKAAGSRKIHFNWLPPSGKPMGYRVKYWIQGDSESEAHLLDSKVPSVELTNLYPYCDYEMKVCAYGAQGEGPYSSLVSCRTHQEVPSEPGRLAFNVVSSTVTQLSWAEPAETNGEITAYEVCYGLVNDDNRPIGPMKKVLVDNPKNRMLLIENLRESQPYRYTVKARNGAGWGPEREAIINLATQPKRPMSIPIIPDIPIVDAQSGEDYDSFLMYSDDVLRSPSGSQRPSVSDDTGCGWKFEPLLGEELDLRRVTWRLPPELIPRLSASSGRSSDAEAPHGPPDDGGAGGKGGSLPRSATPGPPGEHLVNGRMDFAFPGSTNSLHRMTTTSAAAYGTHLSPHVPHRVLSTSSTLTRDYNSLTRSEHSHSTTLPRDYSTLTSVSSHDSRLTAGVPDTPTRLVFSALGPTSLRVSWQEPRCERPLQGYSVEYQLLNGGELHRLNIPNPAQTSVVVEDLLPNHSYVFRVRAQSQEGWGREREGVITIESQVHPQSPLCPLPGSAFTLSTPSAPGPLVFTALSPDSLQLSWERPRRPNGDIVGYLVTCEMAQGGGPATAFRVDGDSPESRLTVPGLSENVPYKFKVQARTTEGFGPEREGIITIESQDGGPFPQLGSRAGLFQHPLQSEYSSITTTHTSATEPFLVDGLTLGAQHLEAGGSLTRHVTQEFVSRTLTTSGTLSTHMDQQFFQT
# Sequence of UniProt Q9BZM5 (Q9BZM5 whole entry): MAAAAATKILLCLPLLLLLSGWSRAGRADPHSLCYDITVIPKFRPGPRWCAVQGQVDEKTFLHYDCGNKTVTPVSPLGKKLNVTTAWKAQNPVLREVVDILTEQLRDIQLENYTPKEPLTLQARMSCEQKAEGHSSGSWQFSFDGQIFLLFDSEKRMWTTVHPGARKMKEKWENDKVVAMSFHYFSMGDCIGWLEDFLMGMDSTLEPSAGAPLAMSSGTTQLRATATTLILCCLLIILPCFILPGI
# Sequence of UniProt Q8WWI5 (Q8WWI5 whole entry): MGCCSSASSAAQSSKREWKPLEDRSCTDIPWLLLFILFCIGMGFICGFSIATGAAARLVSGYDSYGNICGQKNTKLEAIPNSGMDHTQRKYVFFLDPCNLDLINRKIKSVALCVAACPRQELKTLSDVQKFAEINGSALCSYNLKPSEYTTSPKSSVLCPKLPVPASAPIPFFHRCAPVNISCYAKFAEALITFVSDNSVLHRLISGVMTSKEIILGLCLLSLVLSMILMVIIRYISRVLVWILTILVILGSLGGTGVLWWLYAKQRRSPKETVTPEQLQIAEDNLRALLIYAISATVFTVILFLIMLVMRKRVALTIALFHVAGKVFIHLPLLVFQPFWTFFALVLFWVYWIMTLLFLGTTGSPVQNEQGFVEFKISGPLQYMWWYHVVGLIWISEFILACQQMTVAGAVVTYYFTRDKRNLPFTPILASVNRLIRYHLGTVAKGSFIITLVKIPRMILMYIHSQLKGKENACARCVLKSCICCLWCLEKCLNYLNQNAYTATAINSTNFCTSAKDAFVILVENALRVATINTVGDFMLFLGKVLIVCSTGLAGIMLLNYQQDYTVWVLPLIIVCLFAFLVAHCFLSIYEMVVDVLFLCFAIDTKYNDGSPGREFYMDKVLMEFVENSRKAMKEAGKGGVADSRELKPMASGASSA
# Sequence of UniProt P34741 (P34741 whole entry): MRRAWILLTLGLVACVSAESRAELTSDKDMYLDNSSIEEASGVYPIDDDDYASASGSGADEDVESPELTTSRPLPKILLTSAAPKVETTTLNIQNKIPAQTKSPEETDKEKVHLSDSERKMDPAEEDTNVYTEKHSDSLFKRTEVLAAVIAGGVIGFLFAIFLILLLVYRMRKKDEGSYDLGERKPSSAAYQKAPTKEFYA
# Sequence of UniProt Q13442 (Q13442 whole entry): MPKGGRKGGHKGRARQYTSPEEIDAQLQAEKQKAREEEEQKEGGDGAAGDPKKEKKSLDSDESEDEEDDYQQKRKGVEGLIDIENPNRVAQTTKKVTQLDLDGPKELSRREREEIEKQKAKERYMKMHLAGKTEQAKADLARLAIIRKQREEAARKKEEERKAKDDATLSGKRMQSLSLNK
row,Target,lysine labeling ratio R10:1
1,LRP6 (lysine site: K1053) (UniProt O75581),2.76
2,L1CAM (lysine site: K378) (UniProt P32004),14
3,PLXND1 (lysine site: K310) (UniProt Q9Y4D7),3.11
4,SLC44A1 (lysine site: K75) (UniProt Q8WWI5),2.45
5,CYR61 (lysine site: K378) (UniProt O00622),1.08 (active)
6,FAT4 (lysine site: K2566) (UniProt Q6V0I7),2.59
7,HSPA9 (lysine site: K345) (UniProt P38646),1.17 (active)
8,P4HB (lysine site: K81) (UniProt P07237),6.39
9,UniProt Q16363 (lysine site: K1330),2.83
10,ULBP2 (lysine site: K116) (UniProt Q9BZM5),5.14
11,UniProt Q13275 (lysine site: K62),3.35
12,L1CAM (lysine site: K119) (UniProt P32004),3.56
13,FAT1 (lysine site: K978) (UniProt Q14517),0.71 (active)
14,SDC2 (lysine site: K141) (UniProt P34741),1.35 (active)
15,UniProt P62829 (lysine site: K123),0.877 (active)
16,LAMB1 (lysine site: K184) (UniProt P07942),1.21 (active)
17,CCT3 (lysine site: K381) (UniProt P49368),2.81
18,ICAM1 (lysine site: K359) (UniProt P05362),3.71
19,KRT18 (lysine site: K111) (UniProt P05783),14.4
20,UniProt P16144 (lysine site: K662),1.57 (active)
21,DISP1 (lysine site: K380) (UniProt Q96F81),2.05
22,EGFR (lysine site: K133) (UniProt P00533),1.08 (active)
23,PDAP1 (lysine site: K181) (UniProt Q13442),1.83 (active)
